Each structure is given as a SMILES string. Compounds without any hit were thinned out: in the full panel of roughly 83,000, 20% have a hit.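 In brief: 96-well plates, 48 h treatment, single concentration, percent growth endpoint.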 Values without a mark were called inactive. The source made the active and inactive calls. The calls were made as follows: active = growth percent below 10; inactive = the rest.

Some test systems named below: SK-MEL-2 melanoma; EKVX NSCLC; SN12C renal; UO-31 renal; TK-10 renal; A498 renal; CCRF-CEM leukemia; MOLT-4 leukemia; SR leukemia; RPMI-8226 leukemia; OVCAR-8 ovarian; OVCAR-5 ovarian; OVCAR-4 ovarian; SK-OV-3 ovarian; IGROV1 ovarian; OVCAR-3 ovarian; HS 578T breast; NCI/ADR-RES ovarian; ACHN renal; CAKI-1 renal.
Holding throughout (test): NCI-60 one-dose screen, 48 h (100 = growth as untreated, 0 = no growth, -100 = all killed)
Common to all, as to settings: 10 µM unless noted

On to `CN1C[C@@H](c2ccc(Cl)cc2)[C@]2(NC(=S)N(c3ccc(F)c(Cl)c3)C2=O)[C@@]12C(=O)NC1C=CC(Cl)=C[C@H]12` (some centres undefined), for which the growth in the assay with SK-MEL-2 melanoma is 53.3%; in the assay with EKVX NSCLC, 50.7%; in the assay with SN12C renal it was -63.2% (active); in the assay with UO-31 renal, 26.1%; with TK-10 renal, 82%; with A498 renal it was 66.8%. Further, the growth is 6.69% (active) in the assay on CCRF-CEM leukemia; 3.29% (active) in the assay on MOLT-4 leukemia; 0.495% (active) in the assay with SR leukemia; 2.67% (active) in the assay with RPMI-8226 leukemia; 60% in the assay with OVCAR-8 ovarian; 52.8% in the assay with OVCAR-5 ovarian. The growth was 57% with OVCAR-4 ovarian; 80.7% in the assay on SK-OV-3 ovarian; 41.9% in the assay with IGROV1 ovarian; 48.5% in the assay with OVCAR-3 ovarian; 77.6% with HS 578T breast; 42% with NCI/ADR-RES ovarian.
Take `CCN(CC)CCOC(=O)Nc1ccccc1Cl`: the growth in the assay on SK-MEL-2 melanoma is 88.3%; in the assay with EKVX NSCLC, 106%; with SN12C renal, 103%; in the assay with UO-31 renal it was 80.4%; in the assay on TK-10 renal it was 86.1%; with CCRF-CEM leukemia, 75.7%. Moreover, the growth in the assay with MOLT-4 leukemia is 94.7%; in the assay on SR leukemia, 102%; in the assay on RPMI-8226 leukemia it was 88.8%; in the assay on OVCAR-8 ovarian, 104%; in the assay with OVCAR-5 ovarian it was 110%; with OVCAR-4 ovarian, 120%. Further, the growth with SK-OV-3 ovarian is 108%; in the assay on IGROV1 ovarian, 101%; in the assay with OVCAR-3 ovarian, 108%; with HS 578T breast, 109%; in the assay with NCI/ADR-RES ovarian, 110%.
For `COc1cc2c(cc1OC)-c1ccc3cc4c(cc3c1N(CCCN(C)C)C2)OCO4`, the growth with SK-MEL-2 melanoma was 45.4%; in the assay with EKVX NSCLC, 60%; with SN12C renal, 27.4%; with UO-31 renal it was 38.7%; in the assay on TK-10 renal, 46.6%; with A498 renal, 8.3% (active). Also, the growth was 20.5% with CCRF-CEM leukemia; 8.66% (active) in the assay with MOLT-4 leukemia; 15.3% in the assay on SR leukemia; 17.1% in the assay on RPMI-8226 leukemia; 27.5% in the assay with OVCAR-8 ovarian; 60% in the assay with OVCAR-5 ovarian. In addition, the growth was 55.3% in the assay on SK-OV-3 ovarian; 21.7% with IGROV1 ovarian; 48% in the assay on OVCAR-3 ovarian; 45.5% in the assay with HS 578T breast; 65.4% with NCI/ADR-RES ovarian.
For the compound `CCOC(=O)C1C(=O)C=C(c2cnccn2)CC1c1ccc(OC)c(OC)c1` (centres undefined), the growth in the assay on SK-MEL-2 melanoma was 86.4%; in the assay with EKVX NSCLC, 101%; in the assay with SN12C renal it was 100%; in the assay on UO-31 renal, 87.4%; in the assay on TK-10 renal it was 87.8%; with A498 renal, 119%. The growth with CCRF-CEM leukemia was 82.2%; in the assay with MOLT-4 leukemia, 73.2%; in the assay on SR leukemia it was 89.6%; in the assay on RPMI-8226 leukemia it was 90%; in the assay with OVCAR-8 ovarian, 92.3%; with OVCAR-5 ovarian it was 103%. Moreover, the growth in the assay on OVCAR-4 ovarian was 109%; in the assay on SK-OV-3 ovarian, 82.2%; with IGROV1 ovarian, 105%; with OVCAR-3 ovarian it was 106%; with HS 578T breast, 99.8%; with NCI/ADR-RES ovarian, 98.2%.
Turning to `CCOC(=O)c1c(C)nc2c(c1N)/C(=C/c1cc(OC)c(OC)c(OC)c1)C(=O)N2c1ccc(OC)cc1`, the growth was 67.1% in the assay on SK-MEL-2 melanoma; 93.2% with EKVX NSCLC; 36.2% in the assay with SN12C renal; 55.7% in the assay with UO-31 renal; 77.4% in the assay with TK-10 renal; 82.2% with A498 renal. In addition, the growth was 8.45% (active) with CCRF-CEM leukemia; 17.6% with MOLT-4 leukemia; 12.4% with SR leukemia; -6.44% (active) with RPMI-8226 leukemia; 37.7% in the assay on OVCAR-8 ovarian; 85.7% in the assay with OVCAR-5 ovarian. The growth with OVCAR-4 ovarian was 87%; with SK-OV-3 ovarian, 105%; in the assay with IGROV1 ovarian it was 33.6%; with OVCAR-3 ovarian, 42.1%; in the assay on HS 578T breast, 95.1%; in the assay with NCI/ADR-RES ovarian, 34.7%.
Take `COc1cc2c(=O)n(CCCn3ccnc3)c3c4cc5c(cc4ccc3c2cc1OC)OCO5`: the growth with SK-MEL-2 melanoma was 22%; in the assay with EKVX NSCLC, 21.3%; in the assay on SN12C renal, 16.9%; in the assay with UO-31 renal, -27.3% (active); in the assay with TK-10 renal, 35.3%; with A498 renal, -75.6% (active). The growth is 3.73% (active) in the assay with CCRF-CEM leukemia; 3.68% (active) in the assay on MOLT-4 leukemia; 10.5% in the assay on SR leukemia; -31.9% (active) in the assay with RPMI-8226 leukemia; 15.1% with OVCAR-8 ovarian; 13.9% in the assay on OVCAR-5 ovarian. Further, the growth was 28.6% with OVCAR-4 ovarian; -11.4% (active) in the assay with SK-OV-3 ovarian; 19.5% in the assay on IGROV1 ovarian; -8.36% (active) with OVCAR-3 ovarian; 32.4% in the assay on HS 578T breast; 10.5% in the assay with NCI/ADR-RES ovarian.
Consider `COc1ccc(-c2nc3ncccn3c2/C=C/C(=O)c2cc(OC)c(OC)c(OC)c2)cc1`, for which the growth in the assay with SK-MEL-2 melanoma was 0.675% (active); in the assay on EKVX NSCLC, 1.1% (active); in the assay with SN12C renal, 15.7%; in the assay on TK-10 renal, 15.5%; in the assay on ACHN renal, 20.4%; in the assay with CAKI-1 renal it was -3.66% (active). In addition, the growth was -20.5% (active) with A498 renal; 4.3% (active) in the assay with MOLT-4 leukemia; -2.39% (active) in the assay on SR leukemia; -32.2% (active) in the assay with RPMI-8226 leukemia; 9.62% (active) in the assay on OVCAR-8 ovarian; 7.94% (active) with OVCAR-4 ovarian. The growth with SK-OV-3 ovarian was -13.5% (active); with IGROV1 ovarian it was 17.2%; with OVCAR-3 ovarian, -24.4% (active).
`Cc1nc(Nc2ccc(NC(=S)Nc3ccccc3)cc2)c2ccccc2n1`: the growth was 111% in the assay on SK-MEL-2 melanoma; 95.6% with EKVX NSCLC; 101% in the assay on SN12C renal; 131% with TK-10 renal; 102% with ACHN renal; 91.3% in the assay on CAKI-1 renal. Also, the growth with A498 renal was 100%; in the assay with SR leukemia, 80.5%; in the assay on RPMI-8226 leukemia, 98.6%; with OVCAR-8 ovarian, 101%; in the assay with OVCAR-5 ovarian it was 110%; in the assay on OVCAR-4 ovarian, 121%. Moreover, the growth in the assay with SK-OV-3 ovarian is 107%; in the assay on IGROV1 ovarian, 99.8%; in the assay on OVCAR-3 ovarian it was 118%; with HS 578T breast, 96%; in the assay on NCI/ADR-RES ovarian, 107%.
`COc1ccc(-c2cc(-c3ccc(Nc4nc(Nc5ccccc5)nc(Nc5ccc(Cl)cc5)n4)cc3)nc(N)c2C#N)cc1`: the growth is -33% (active) with SK-MEL-2 melanoma; 18.7% in the assay on EKVX NSCLC; 25.7% in the assay with SN12C renal; -86.6% (active) in the assay with TK-10 renal; -82.2% (active) in the assay with ACHN renal; -20.4% (active) in the assay on CAKI-1 renal. Also, the growth in the assay with CCRF-CEM leukemia is 3.41% (active); with MOLT-4 leukemia, 2.08% (active); with RPMI-8226 leukemia it was -29.6% (active); in the assay on OVCAR-8 ovarian, 31.9%; with OVCAR-5 ovarian it was -38.7% (active); in the assay with OVCAR-4 ovarian, 4.19% (active). For the same compound, the growth is 86.8% in the assay on SK-OV-3 ovarian, -18.4% (active) in the assay on IGROV1 ovarian, -96.1% (active) in the assay with OVCAR-3 ovarian and 2.12% (active) with NCI/ADR-RES ovarian.

Values taken from PubChem BioAssay (NCI).
